# Experimental data from the supplement of paper PMC10849652.
# The full data set covers some 8,800 targets. This sample favours those with a hit. About 0.5% of all pairs of compound and target were hits. Values without a mark were called inactive.
# Compound: NC(=O)Nc1cc(-c2cccc(F)c2)sc1C(=O)N[C@H]1CCCNC1
# Experiment: log2 fold change, soluble protein after heating vs DMSO (PISA); higher = thermal stabilisation; K562 lysate, 10 uM; active = over 0.2 and 3.5 SD of the protein, either way, in both replicates (recomputed)
# Procedure, shortened: (§1)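 Log-two fold change in thermal stability relative to solvent controls is reported from duplicates. For each sample, crude K562 extract from dounce-homogenised pellets in PBS pH 7.4 with 1 mM MgCl2, at 1 mg/mL protein, was treated with 10 μM compound for 30 min. Aliquots heated for 3 min across 48°C-58°C were pooled, brought to 0.5% NP-40 at 4°C and cleared at 21,000xg for 90 min. The supernatant was quantified by TMTpro 16plex LC-MS/MS with channel sums equalised.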
# UniProt P50570, sequence (P50570 whole entry, looked up): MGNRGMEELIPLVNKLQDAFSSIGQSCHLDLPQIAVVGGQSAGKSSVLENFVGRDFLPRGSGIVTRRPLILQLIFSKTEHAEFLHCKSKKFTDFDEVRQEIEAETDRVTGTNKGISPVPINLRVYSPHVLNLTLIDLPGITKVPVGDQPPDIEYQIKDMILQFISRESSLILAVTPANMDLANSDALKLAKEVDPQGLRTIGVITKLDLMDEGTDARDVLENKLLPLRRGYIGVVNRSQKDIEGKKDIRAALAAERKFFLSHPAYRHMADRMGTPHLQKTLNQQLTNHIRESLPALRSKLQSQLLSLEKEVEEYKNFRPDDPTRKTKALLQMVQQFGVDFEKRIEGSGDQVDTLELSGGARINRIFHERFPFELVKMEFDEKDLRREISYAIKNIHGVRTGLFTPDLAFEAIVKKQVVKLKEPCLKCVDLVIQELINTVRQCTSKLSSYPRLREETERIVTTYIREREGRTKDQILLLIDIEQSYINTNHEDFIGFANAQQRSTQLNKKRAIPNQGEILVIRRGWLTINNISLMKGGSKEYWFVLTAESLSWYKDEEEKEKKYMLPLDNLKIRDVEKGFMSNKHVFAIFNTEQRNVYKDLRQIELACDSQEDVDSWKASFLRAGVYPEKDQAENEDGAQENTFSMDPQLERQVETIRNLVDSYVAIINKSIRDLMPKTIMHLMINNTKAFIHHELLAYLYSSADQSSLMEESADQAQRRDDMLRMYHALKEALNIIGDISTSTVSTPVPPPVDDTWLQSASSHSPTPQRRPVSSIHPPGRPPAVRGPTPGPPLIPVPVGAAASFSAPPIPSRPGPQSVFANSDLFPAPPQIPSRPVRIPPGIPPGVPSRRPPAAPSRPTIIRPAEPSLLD
# UniProt P33240, sequence (P33240 whole entry, looked up): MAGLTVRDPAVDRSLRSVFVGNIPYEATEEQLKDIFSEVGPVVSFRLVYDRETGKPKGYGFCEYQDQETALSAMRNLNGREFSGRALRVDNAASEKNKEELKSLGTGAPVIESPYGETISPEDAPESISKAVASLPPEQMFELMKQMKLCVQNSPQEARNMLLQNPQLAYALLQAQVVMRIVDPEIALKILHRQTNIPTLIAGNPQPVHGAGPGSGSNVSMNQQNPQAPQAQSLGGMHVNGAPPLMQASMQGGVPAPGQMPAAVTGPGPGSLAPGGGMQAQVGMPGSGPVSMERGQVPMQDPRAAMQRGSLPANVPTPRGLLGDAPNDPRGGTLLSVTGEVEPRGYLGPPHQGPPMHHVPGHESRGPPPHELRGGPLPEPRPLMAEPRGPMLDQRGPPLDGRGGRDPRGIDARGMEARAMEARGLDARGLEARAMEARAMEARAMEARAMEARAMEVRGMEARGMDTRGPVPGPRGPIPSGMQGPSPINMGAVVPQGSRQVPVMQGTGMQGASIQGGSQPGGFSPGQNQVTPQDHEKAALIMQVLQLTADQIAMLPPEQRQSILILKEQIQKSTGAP
# UniProt Q1MSJ5, sequence (Q1MSJ5 whole entry, looked up): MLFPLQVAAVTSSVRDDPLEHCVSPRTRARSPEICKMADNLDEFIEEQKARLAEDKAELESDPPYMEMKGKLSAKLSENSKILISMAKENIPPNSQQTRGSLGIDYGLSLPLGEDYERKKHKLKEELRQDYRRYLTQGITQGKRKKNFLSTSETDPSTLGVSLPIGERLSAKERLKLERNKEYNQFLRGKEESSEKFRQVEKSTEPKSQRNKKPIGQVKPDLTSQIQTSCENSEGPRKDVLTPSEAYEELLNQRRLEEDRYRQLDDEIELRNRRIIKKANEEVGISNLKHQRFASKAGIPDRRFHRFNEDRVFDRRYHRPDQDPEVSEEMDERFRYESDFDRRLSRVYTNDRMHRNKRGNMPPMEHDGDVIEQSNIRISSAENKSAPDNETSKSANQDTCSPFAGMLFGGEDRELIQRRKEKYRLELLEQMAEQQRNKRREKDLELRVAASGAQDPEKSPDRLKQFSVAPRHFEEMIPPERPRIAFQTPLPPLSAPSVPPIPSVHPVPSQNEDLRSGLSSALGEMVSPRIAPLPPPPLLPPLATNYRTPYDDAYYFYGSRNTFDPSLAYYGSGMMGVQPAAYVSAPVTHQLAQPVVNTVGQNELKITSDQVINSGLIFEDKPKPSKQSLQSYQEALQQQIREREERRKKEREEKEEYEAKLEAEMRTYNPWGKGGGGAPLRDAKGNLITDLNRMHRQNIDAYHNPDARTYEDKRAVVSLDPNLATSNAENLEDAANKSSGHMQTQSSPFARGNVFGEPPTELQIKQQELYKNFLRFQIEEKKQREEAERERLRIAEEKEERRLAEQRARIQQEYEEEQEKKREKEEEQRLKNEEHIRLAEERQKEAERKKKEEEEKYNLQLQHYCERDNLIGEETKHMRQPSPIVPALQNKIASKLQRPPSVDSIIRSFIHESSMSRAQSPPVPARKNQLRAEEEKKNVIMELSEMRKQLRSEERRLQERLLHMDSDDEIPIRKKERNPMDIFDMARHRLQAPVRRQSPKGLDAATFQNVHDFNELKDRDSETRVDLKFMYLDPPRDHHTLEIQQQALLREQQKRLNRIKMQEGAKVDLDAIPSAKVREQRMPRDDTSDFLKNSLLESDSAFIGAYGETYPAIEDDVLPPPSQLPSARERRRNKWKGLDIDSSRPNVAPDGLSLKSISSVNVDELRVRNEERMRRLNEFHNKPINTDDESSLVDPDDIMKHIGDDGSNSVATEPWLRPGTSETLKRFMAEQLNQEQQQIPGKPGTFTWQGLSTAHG
# UniProt Q6UWP2, sequence (Q6UWP2 whole entry, looked up): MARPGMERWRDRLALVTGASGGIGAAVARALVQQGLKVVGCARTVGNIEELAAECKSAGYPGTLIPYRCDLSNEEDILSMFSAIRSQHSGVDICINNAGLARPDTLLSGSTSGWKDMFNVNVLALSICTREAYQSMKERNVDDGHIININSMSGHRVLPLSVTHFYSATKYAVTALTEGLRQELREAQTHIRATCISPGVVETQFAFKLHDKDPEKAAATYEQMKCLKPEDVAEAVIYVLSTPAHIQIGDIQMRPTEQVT
# UniProt O60762, sequence (O60762 whole entry, looked up): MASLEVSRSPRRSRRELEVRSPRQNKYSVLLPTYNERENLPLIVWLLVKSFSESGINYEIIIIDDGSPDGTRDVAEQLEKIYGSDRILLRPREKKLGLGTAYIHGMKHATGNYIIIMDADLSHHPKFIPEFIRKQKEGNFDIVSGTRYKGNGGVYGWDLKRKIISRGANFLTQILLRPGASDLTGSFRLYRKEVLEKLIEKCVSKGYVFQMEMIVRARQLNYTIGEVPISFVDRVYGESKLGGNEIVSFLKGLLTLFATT
# UniProt O14757, sequence (O14757 whole entry, looked up): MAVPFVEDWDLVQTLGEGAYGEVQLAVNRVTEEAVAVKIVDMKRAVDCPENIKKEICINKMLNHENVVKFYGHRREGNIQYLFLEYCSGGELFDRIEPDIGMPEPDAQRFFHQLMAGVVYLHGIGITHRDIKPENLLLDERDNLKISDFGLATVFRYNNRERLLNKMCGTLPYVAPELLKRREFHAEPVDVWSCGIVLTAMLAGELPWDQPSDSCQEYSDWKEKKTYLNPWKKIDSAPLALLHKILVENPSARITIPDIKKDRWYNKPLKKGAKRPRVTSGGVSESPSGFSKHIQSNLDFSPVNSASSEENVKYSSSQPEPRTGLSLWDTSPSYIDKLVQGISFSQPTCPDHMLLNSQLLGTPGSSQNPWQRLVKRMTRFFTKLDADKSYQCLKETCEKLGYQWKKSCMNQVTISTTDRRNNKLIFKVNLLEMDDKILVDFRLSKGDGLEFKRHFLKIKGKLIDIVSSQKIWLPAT
# UniProt Q14746, sequence (Q14746 whole entry, looked up): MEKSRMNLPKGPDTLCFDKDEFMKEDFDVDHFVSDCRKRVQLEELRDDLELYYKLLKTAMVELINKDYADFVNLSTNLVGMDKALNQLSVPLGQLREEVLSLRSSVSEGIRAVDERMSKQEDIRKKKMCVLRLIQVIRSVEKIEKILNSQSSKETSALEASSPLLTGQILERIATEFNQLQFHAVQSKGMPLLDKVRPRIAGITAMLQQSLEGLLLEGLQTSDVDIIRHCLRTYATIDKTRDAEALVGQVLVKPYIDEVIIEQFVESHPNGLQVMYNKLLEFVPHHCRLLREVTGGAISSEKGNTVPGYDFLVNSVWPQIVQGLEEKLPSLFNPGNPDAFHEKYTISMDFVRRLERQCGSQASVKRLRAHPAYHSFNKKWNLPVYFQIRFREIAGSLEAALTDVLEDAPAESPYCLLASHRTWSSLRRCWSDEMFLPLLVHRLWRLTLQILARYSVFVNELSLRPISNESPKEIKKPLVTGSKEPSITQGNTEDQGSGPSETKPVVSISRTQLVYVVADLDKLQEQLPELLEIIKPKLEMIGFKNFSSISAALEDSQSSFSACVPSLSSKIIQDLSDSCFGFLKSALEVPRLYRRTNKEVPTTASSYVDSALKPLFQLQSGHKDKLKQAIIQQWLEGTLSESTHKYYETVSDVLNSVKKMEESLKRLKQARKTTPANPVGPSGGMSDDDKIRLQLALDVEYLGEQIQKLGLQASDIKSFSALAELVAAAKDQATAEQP
# UniProt O15247, sequence (O15247 whole entry, looked up): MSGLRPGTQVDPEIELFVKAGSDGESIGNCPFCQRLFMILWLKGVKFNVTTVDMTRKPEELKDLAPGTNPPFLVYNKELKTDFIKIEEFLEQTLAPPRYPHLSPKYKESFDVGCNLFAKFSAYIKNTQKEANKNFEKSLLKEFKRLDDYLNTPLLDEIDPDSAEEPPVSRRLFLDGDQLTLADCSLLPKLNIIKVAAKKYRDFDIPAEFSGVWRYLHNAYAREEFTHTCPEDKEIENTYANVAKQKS
# UniProt Q8TB03, sequence (Q8TB03 whole entry, looked up): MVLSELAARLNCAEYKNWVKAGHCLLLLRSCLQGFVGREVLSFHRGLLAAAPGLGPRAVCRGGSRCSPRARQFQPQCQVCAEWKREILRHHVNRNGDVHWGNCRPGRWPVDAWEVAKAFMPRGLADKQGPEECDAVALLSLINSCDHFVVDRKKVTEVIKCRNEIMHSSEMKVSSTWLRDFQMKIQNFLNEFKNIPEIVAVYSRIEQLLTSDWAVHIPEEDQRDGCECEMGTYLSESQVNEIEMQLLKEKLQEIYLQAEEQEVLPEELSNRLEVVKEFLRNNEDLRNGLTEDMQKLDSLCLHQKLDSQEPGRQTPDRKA
row,Target,log2 fold change
1,DMXL1 (UniProt Q9Y485),0.01
2,DNM2 (UniProt P50570),0.034
3,COG3 (UniProt Q96JB2),0.044
4,DPM1 (UniProt O60762),0.038
5,CSPP1 (UniProt Q1MSJ5),0.015
6,CNIH4 (UniProt Q9P003),0.088
7,CSTF2 (UniProt P33240),-0.013
8,CXorf38 (UniProt Q8TB03),0.006
9,DHRS11 (UniProt Q6UWP2),0.037
10,CHEK1 (UniProt O14757),0.242 (active)
11,COG2 (UniProt Q14746),0.055
12,CLIC2 (UniProt O15247),0.023

# Compound: NC(=O)c1cnc(N[C@@H]2CCCC[C@@H]2N)nc1Nc1cccc(-n2nccn2)c1
# Experiment: as above
# Procedure, shortened: as §1
row,Target,log2 fold change
1,COTL1 (UniProt Q14019),-0.028
2,DHCR7 (UniProt Q9UBM7),0.008
3,DIAPH3 (UniProt Q9NSV4),0.077
4,DMAC2L (UniProt Q99766),-0.006
5,COQ8A (UniProt Q8NI60),0.348
6,CLIP1 isoform 1 (UniProt P30622),-0.002
7,CORO7 isoform 3 (UniProt P57737),-0.016
8,CLASP2 isoform 3 (UniProt O75122),-0.007
9,COG5 isoform 2 (UniProt Q9UP83),-0.081
10,DOCK7 (UniProt Q96N67),0.036
11,CLUH (UniProt O75153),-0.006
12,CRABP2 (UniProt P29373),-0.036
13,CUEDC2 (UniProt Q9H467),-0.021
14,CNOT6L (UniProt Q96LI5),-0.024
15,COG4 (UniProt Q9H9E3),0.001
16,CLPTM1L (UniProt Q96KA5),0.016
17,DPH5 isoform 5 (UniProt Q9H2P9),-0.025

row,Target,log2 fold change
1,CXXC1 isoform 2 (UniProt Q9P0U4),-0.021
2,COG6 (UniProt Q9Y2V7),-0.008
3,DENND4A isoform 2 (UniProt Q7Z401),0.042
4,CMBL (UniProt Q96DG6),-0.023
5,DNM2 isoform 4 (UniProt P50570),0.044
6,DMXL1 (UniProt Q9Y485),0.014
7,DNM2 (UniProt P50570),0.037
8,COG3 (UniProt Q96JB2),0.024
9,DPM1 (UniProt O60762),0.019
10,CSPP1 (UniProt Q1MSJ5),-0.227
11,CNIH4 (UniProt Q9P003),0.076
12,CSTF2 (UniProt P33240),-0.007
13,CXorf38 (UniProt Q8TB03),0.049
14,DHRS11 (UniProt Q6UWP2),0.002
15,CHEK1 (UniProt O14757),0.003
16,COG2 (UniProt Q14746),0.001
17,CLIC2 (UniProt O15247),0.004
